Screening results as filed in PubChem.
Dicer inh = human Dicer pre-microRNA cleavage inhibition; Q9UPY3; cat-ELCCA pre-miR-21 Dicer processing, chemiluminescence; hits give high values; z-score at 25 µM; 6% of 47,000 active; in the data active means z-score above about 3, passing the limit was not always enough;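 further: higher signal means more uncleaved substrate so more Dicer inhibition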
Of the large screens only hits and unclear results are named; the others gave an inactive call. Shown is part of a subset that was picked to be rich in hits.

CCOC(=O)CSC(=S)Nc1cc(C(F)(F)F)cc(C(F)(F)F)c1	none
CCOC(=O)CN(C(=O)COc1nc(-c2ccccc2)cc(C)c1C#N)c1ccccc1C	Dicer inh 3.49
CSC(=NCc1ccco1)Nc1ccc(C)cc1C	Dicer inh 4.12
CN(NC(=S)Nc1cc(Cl)ccc1Cl)c1ccc(C(F)(F)F)cc1[N+](=O)[O-]	none
CN(C)S(=O)(=O)n1nc(/C=C/c2ccccc2Cl)nc1-c1ccccc1O	Dicer inh 8.1
Clc1ccc2c(c1)C1C=CCC1C(c1ccccc1)N2 (configuration not stated)	none
Cc1ccc(CSC2=NCN(C(C)(C)CC(C)(C)C)CN2)cc1	none
c1ccc2oc(CCCc3nc4ccccc4o3)nc2c1	Dicer inh 5.5
CCOC(=O)C1=C(C)Nc2ncnn2C1c1ccc(OC)c(OC)c1 (configuration not stated)	none
C/C(=N\OS(C)(=O)=O)c1cc2cc([N+](=O)[O-])ccc2o1	none
FC(F)(F)c1cccc(N2CCN(/C=C/c3nnnn3-c3ccc(Cl)cc3)CC2)c1	none
CCc1ccccc1CSc1nc(C)cc(C)c1C#N	none
CCOC(=O)c1c(C)oc(-c2ccc(Cl)cc2)c1S(=O)(=O)Nc1cccc(C)c1	none
CCC(C#N)(c1ccccc1)c1ccc([N+](=O)[O-])cc1 (configuration not stated)	none
c1ccc(Nc2nc3c(s2)Cc2ccccc2-3)cc1	none
Cc1ccccc1COc1ncnc2cc(Cl)ccc12	none
CCOC(=O)c1c(C)oc2ccc(OC(C)=O)cc12	none
COc1ccccc1NC(=S)NNC(=O)NNC(=S)Nc1ccccc1OC	Dicer inh 4.43
C[C@]12CC[C@@H](O)CC1CCC1C2CC[C@](C)(C(=O)O)C1/C=C1/Nc2ccccc2C1=O (some centres not stated)	none
CC1=C(C(=O)OCC2CCCO2)C(c2cccc(Br)c2)C2=C(CC(C)(C)CC2=O)N1 (configuration not stated)	none
Clc1ccc2c(c1)CN(Cc1ccccc1)CO2	Dicer inh 3.3
CCOCCOC(=O)C1=C(C)NC2=C(C(=O)CCC2)C1c1ccc(C(=O)OC)cc1 (configuration not stated)	Dicer inh 4.8
Cc1ccc2nc(NC3=NCN(Cc4ccc5c(c4)OCO5)CN3)nc(C)c2c1	none
CCn1c2ccccc2c2cc(C3C(C(=O)OCC4CCCO4)=C(C)NC4=C3C(=O)CCC4)ccc21 (configuration not stated)	none
CCOC(=O)C1=C(C)Nc2nnnn2C1c1ccc(OCc2ccccc2)c(OC)c1 (configuration not stated)	none
Cc1cc(C)c2c(N)c(C(=O)NN)sc2n1	none
COCc1cc(=O)[nH]c2c1c(C)nn2C	none
CCOC(=O)Cn1c(-c2cccnc2)nc(-c2ccccc2)c1-c1ccccc1	none
Cc1cccc(NC(c2ccc3c(c2)OCO3)c2ccc3cccnc3c2O)n1 (configuration not stated)	none
CN(C)S(=O)(=O)c1ccc(-c2cc(C(F)(F)F)on2)s1	none
CS(=O)(=O)c1sc(C#N)c2c1C(=O)CCC2	none
CC(C)n1c(SCC(=O)Nc2cc(Cl)cc(Cl)c2)nc2cc(C(F)(F)F)ccc21	none
Cc1sc2c(c1C)C(=O)/C(=C\Nc1cccnc1)S(=O)(=O)N2C	none
S=C(Nc1ccccc1Cl)N1CCCc2ccccc21	Dicer inh 3.8
CCCN1C(=O)C2(/C(=C(/O)c3ccccc3)C(=O)C(=O)N2CC2CCCO2)c2ccccc21 (configuration not stated)	none
COc1cccc(C2C(C(=O)OC3CCCC3)=C(C)NC3=C2C(=O)CC(c2ccccc2)C3)c1OC (configuration not stated)	none
Cc1cc(=O)[nH]n(-c2ccccc2)c1=O	none
Cc1ccccc1CO/N=C\c1[nH]ncc1Br	none
O=C1CC(SCc2ccc(Cl)cc2)C(=O)N1c1ccccc1 (configuration not stated)	none
CCOC(=O)c1cc(C(C)(C)C)nn1Cc1c(C)cc(C)cc1C	none
COc1ccc(NS(=O)(=O)c2ccc(Br)cc2)cc1	none
COC(=O)c1c(-c2c(Cl)cccc2Cl)noc1NC(=O)O/N=C(\N)c1c(Cl)cccc1Cl	none
CCOC(=O)c1cc2nc(Nc3ccc(OC)cc3)sc2s1	Dicer inh 3.3
CCOc1ccc2c(c1)-c1c(sn(-c3ccc(OC)cc3)c1=S)C(C)(C)N2	Dicer inh 6.7
CC(=O)Nc1nc2c(s1)Cc1ccccc1-2	none
O=C(O)CCC(=O)NCc1ccco1	none
COc1ccc(CN2CCN(Cc3ccc(Br)cc3)CC2)c(OC)c1	none
Cc1nn2c(=O)c(NC(=O)c3ccccc3)cnc2s1	none
Cc1nnc2n1NC(c1ccc(F)cc1)C(C(=O)NCc1ccco1)S2 (configuration not stated)	none
O=C(Cn1nnc(N2CCCC2)n1)c1ccc(Cl)cc1	none
N#Cc1cnn2c(N)c(-c3ccccc3)cnc12	none
O=C(NCCc1c[nH]c2ccccc12)C(=O)Nc1ccc2c(c1)OCO2	none
Cc1oc2ccc(NS(=O)(=O)c3ccccc3)cc2c1C(=O)O	Dicer inh 3.44
CC1(C(=O)c2ccccc2)C2c3cc(Br)ccc3OC(=O)C21C(=O)NCc1ccccc1 (configuration not stated)	Dicer inh 3.4
COc1ccc(C2Oc3c(OC)cccc3C3CC(c4ccccc4O)=NN32)cc1 (configuration not stated)	none
COCCCNS(=O)(=O)c1ccc(NS(=O)(=O)c2ccc(C)cc2)cc1	Dicer inh 4.71
CC(=O)N/C(=C\c1cc(F)cc(F)c1)C(=O)O	none
CS(=O)(=O)N(Cc1ccccc1)Cc1ccc2c(c1)OCO2	none
CC(=O)OC[C@@H](OC(C)=O)[C@@H](OC(C)=O)[C@H](OC(C)=O)C(=O)O	none
CN(C(=O)c1ccccc1)C(=O)N(C)C(=O)c1ccccc1	none
COc1ccc(C2C(C#N)=C3N=C(N)c4ccccc4N3C3=C2C(=O)CCC3)c(OC)c1 (configuration not stated)	none
CCOC(=O)CC(=O)CSc1nc(C)c(C)c(C)c1C#N	none
CC(C)(C)C(=O)ON=C(c1ccc(F)cc1)c1ccc(F)cc1	none
O=S(=O)(N/N=C/c1ccc(Cl)cc1)c1ccc(-c2ccccn2)s1	none
Cn1c(=O)[nH]c(=O)c2c1nc(N)n2CC(O)COc1ccc(Cl)cc1 (configuration not stated)	none
C/C(=N\Nc1nc(C(C)(C)C)cs1)c1ccc(Cl)c(Cl)c1	none
CCCCNC(=O)N(C)c1nncnc1C(=O)NC	none
CSc1cc(-c2nccs2)nn1C(C)=O	none
Cc1cc(C(=O)Nc2ccccc2)oc(=O)c1	none
CC(C)c1ccc(C(=O)CC2(O)C(=O)Nc3ccccc32)cc1 (configuration not stated)	none
CC(=O)Nc1sc2c(c(=O)c1O)CCCC2	none
Cc1onc(-c2c(Cl)cccc2Cl)c1C(=O)OC(Cc1ccccc1)C(F)(F)F (configuration not stated)	none
Cc1nnc(N2C(=O)C(=O)/C(=C(/O)c3ccccc3)C2c2ccccc2F)s1 (configuration not stated)	none
Cc1nc(C)c(-c2csc(Nc3ccc(N(C)C)cc3)n2)s1	Dicer inh 4.08
Cc1ccc(C(=O)CC2(O)C(=O)N(Cc3ccccc3C)c3ccc(Cl)cc32)o1 (configuration not stated)	none
COC(=O)c1cc(S(=O)(=O)N2CCN(c3c(Cl)cncc3Cl)CC2)oc1C	none
COCCOC(=O)C1=C(C)NC2=C(C(=O)CC(c3cccs3)C2)C1c1cccs1 (configuration not stated)	none
COC(=O)c1sccc1N/N=C(\C#N)S(=O)(=O)c1ccc(Cl)cc1	none
Fc1ccccc1CN1CCN(C2CCCC2)CC1	Dicer inh 5.3
O=C1c2cccc3cccc(c23)C(=O)N1c1ccccc1	none
